Screens deposited in PubChem by National Center for Advancing Translational Sciences (NCATS).
Only some compounds are listed: those with a hit (about 4.6% of all), similar ones and a draw of the others.
TRHR enhancer – qHTS for Small Molecule Agonists and Allosteric Enhancers of Human TRH Receptor: Primary Screen for Enhancers; enhancement, % at 2 µM; TRHR cells, fluo-8 calcium fluorescence, EC20 TRH enhancement; Thyrotropin-releasing hormone receptor (Homo sapiens), P34981; 360,000 compounds, 0.66% hits; in the data active = enhancement above about 30%; note: 0% is about no effect
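TRHR-expressing cells loaded with fluo-8 calcium dye were read kinetically (ex 480/em 530) during compound addition, then stimulated with an EC20 of TRH (10 nM final). Enhancement of the Gq-mediated intracellular calcium response was scored.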
TRHR agonist – qHTS for Small Molecule Agonists and Allosteric Enhancers of Human TRH Receptor: Primary Screen for Agonists; Thyrotropin-releasing hormone receptor (Homo sapiens), P34981; TRHR cells, calcium flux fluo-8, FDSS agonist mode; activation, % at 2 µM; 360,000 compounds, 0.18% hits; note: 0% is about no effect
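Fluo-8-loaded TRHR cells; 10 s baseline, compound added, kinetic Ca2+ fluorescence read 1/s, agonist mode.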
D1 PAM – Potentiators of Human D1 Dopamine Receptor: qHTS; potentiation, % at 10 µM; AID 504651, 2011; HEK293 TREx D1 cells, calcium flux, dopamine EC20 potentiation; 360,000 compounds, 0.036% hits; D(1A) dopamine receptor (Homo sapiens), P21728; in the data active = potentiation above about 30%; note: 0% is about no effect
Target sequence (P21728 whole entry, looked up): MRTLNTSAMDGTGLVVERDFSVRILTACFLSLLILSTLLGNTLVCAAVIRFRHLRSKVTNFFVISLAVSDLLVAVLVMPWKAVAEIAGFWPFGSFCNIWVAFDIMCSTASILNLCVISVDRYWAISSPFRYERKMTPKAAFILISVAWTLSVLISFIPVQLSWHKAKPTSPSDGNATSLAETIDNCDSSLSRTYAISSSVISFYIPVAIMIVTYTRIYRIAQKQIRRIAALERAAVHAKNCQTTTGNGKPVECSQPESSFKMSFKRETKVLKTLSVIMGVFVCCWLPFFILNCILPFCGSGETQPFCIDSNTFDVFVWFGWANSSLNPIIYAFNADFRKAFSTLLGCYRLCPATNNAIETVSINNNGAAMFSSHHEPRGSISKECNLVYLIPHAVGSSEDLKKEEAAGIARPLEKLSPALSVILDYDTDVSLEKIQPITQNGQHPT
D1 antag – Antagonist of Human D 1 Dopamine Receptor: qHTS; HEK293 TREx D1 cells, calcium flux, dopamine EC80; hits give low values; D(1A) dopamine receptor (Homo sapiens), P21728; 360,000 compounds, 3.2% hits; activity change, negative = inhibition, % at 10 µM; AID 504652, 2011; in the data active = activity change below about -30%; note: % is set by controls: 0 for no effect and ±100 for the full control effect
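After overnight tetracycline induction at 30 C, force-coupled D1 HEK293 cells took up a no-wash calcium dye at room temperature. Compounds were added and monitored 180 s, and the response to EC80 dopamine was then recorded.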
D1 agonist – Allosteric Agonists of the Human D1 Dopamine Receptor: qHTS; HEK293 T-REx D1 cells, calcium flux, agonist mode; activation, % at 2 µM; AID 504660, 2011; 360,000 compounds, 1% hits; note: 0% is about no effect
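Tetracycline-induced HEK293 TREx D1 cells, force-coupled to calcium signalling, were dye-loaded with a no-wash calcium kit. Compound was pin-added after a 10 s baseline. Fluorescence was read kinetically at 1 cycle/s for 180 s, with calcium rises flagged as agonism.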
* marks the source's active call; other numbers are inactive results; . = no result shown. Cut-off read from the data, not from the text of the source, unless noted: active = activation above about 30%; inactive = the rest.

SMILES | TRHR enhancer | TRHR agonist | D1 PAM | D1 antag | D1 agonist
CC1CCc2c(sc(NC(=O)CSc3ncn[nH]3)c2C#N)C1 (configuration not stated) | -4 | 0 | -2 | -28 | 9
CN(C(=O)CSc1nc2ccc(NC(=O)COc3ccccc3Cl)cc2s1)c1ccccc1 | 12 | 2 | -1 | 6 | 2
C[C@@H]1CCC(=O)N(C[C@@H](C)CSc2ccc(Br)cc2)CC1 | -2 | 0 | -1 | -51* | -1
COc1ccc(N(CC(=O)N2CCCCC2)S(=O)(=O)c2ccc(OC)c(OC)c2)cc1 | 5 | -1 | -1 | -2 | -2
COC(=O)Cn1c2ccccc2c2nc3ccccc3nc21 | -2 | -1 | -2 | -37* | 4
COc1cccc(/C=C/c2onc(C)c2S(=O)(=O)N2CCC(C(=O)N3CCC(C)CC3)CC2)c1 | -3 | 0 | -3 | -5 | 6
COc1cccc(NC(=O)Cc2ccccc2)c1 | 4 | 0 | -2 | -7 | 2
C/C(=N/Nc1ccnc2cc(Cl)ccc12)c1ccc(N)cc1 | -3 | -1 | -8 | -42* | 11
O=C1CN(C(=O)Nc2ccccc2Cl)C(c2ccccc2)c2c(sc3c2CCCC3)N1 (configuration not stated) | -2 | 0 | -1 | -5 | 5
O=C(Nc1ccc(Oc2cccnc2)cc1)c1ccccc1F | -7 | 1 | -10 | -42* | 13
CCOC(=O)C1CCN(C(=O)Cn2nc(CC)n3c(cc4occc43)c2=O)CC1 | -7 | 0 | 2 | -33* | 5
CCOc1ccc(-c2c(C(=O)N/N=C(\C)c3ccco3)nnn2-c2nonc2N)cc1 | 11 | 0 | 7 | 51 | 24
CC(C)(C)NCC(O)Cn1cc(C=O)c2ccccc21 (configuration not stated) | 2 | 2 | 5 | 13 | 2
Cc1ccc(/C=C/C(=O)N2CCC(Cc3ccccc3)CC2)cc1 | 6 | 1 | -9 | -33* | 10
C=CCC(=O)OCC(=O)Nc1ccc(Oc2ccccc2)cc1 | -9 | 0 | -9 | -35* | 3
CCn1c2ccccc2c2cc(CN3CCN(Cc4ccc(Br)cc4)CC3)ccc21 | 5 | 1 | 3 | 29 | -1
COc1ccc(/C=N/n2cc(-c3ccc(OC)cc3)nc2N)cc1 | 0 | 1 | 2 | -38* | -1
O=C(NC1CCCCC1)C1CCN(S(=O)(=O)c2cccc3cccnc23)CC1 | -2 | 0 | -9 | -65* | 3
O=C(CN1C(=O)C(=O)c2ccccc21)c1ccccc1 | 3 | -1 | 0 | 1 | -1
CCCN(CCC)CCCNC(=S)Nc1ccc2nc3n(c(=O)c2c1)CCCCC3 | 2 | 0 | -10 | -30* | 0
Fc1ccc(-c2ccc(Nc3cccc(F)c3)nn2)cc1 | 12 | 1 | -10 | -34* | 2
CC(NC(=O)CSc1nc(-c2ccccc2F)nc2cc(=O)[nH]n12)c1nc2ccccc2n1C (configuration not stated) | 17 | 0 | 3 | -14 | 4
O=C(Nc1ccccc1Cl)c1ccccc1Cl | -2 | 0 | -2 | -8 | 1
CCN(CC(=O)Nc1ccc(C(=O)Nc2ccc(OC)cc2)cc1)Cc1nc2ccccc2c(=O)[nH]1 | 1 | -2 | 6 | -44* | 4
C/C=C/c1ccc(OC(C)=O)c(OC)c1 | 2 | -1 | -1 | 9 | -4
O=C(Cn1cc(S(=O)(=O)Cc2cccc(Cl)c2)c2ccccc21)Nc1ccccc1Cl | 3 | 1 | -1 | 7 | 6
COc1ccc(CCNC(=O)COc2ccc3c(C)cc(=O)oc3c2)cc1OC | 3 | 0 | 0 | 1 | 3
